Ba/F3 V617F tox = reduced viability of JAK2V617F-dependent Ba/F3 cells, primary screen, JAK2V617F inhibitor project, cell-based, Ba/F3 EpoR-JAK2V617F, luminescence; ATP luminescence; inhibition, % at 5.6 µM; 220,000 compounds, 1.1% hits; AID 1446, 2008;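 active means inhibition above the campaign mean plus 3 SD over all tested compounds, cut at about 24% in these data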;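 further: cytokine-independent growth of Ba/F3 cells driven by EpoR plus mutant JAK2; 0% = DMSO-treated cells and 100% = JAK inhibitor I control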
APP transl inh = inhibitors of APP translation via 5'UTR reporter, primary screen, APP 5'UTR luciferase, SH-SY5Y cells | SH-SY5Y APP 5'UTR-luciferase reporter, luminescence | inhibition, % at 2 µM | 190,000 compounds, 0.82% hits | AID 1285, 2008;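 active means inhibition above a set limit, derived from the sample mean plus 3 SD, cut at about 45% in these data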
IEC-6 cytotox = cytotoxicity in IEC-6 intestinal epithelial cells, primary screen, cytotoxicity control for KLF5 inhibitor project, cell-based, luminescence; IEC-6 cytotoxicity, luminescence viability; inhibition, % at 5 µM; 290,000 compounds, 0.78% hits; in the data active means inhibition above about 22%;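 further: 0% = plate median of test compound wells and 100% = cytotoxic reference compound wells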
BaF3 parental = parental Ba/F3 cell viability inhibition, counter-screen for JAK2V617F inhibitor project, murine pro-B, CellTiter-Glo luminescence; CellTiter-Glo ATP luminescence; inhibition, % at 5.6 µM; 220,000 compounds, 1.1% hits; AID 1486, 2009;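 active means inhibition above a per-campaign cutoff, the mean inhibition of all tested compounds plus 3 SD, cut at about 27% in these data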;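 further: 0% = DMSO wells and 100% = JAK Inhibitor I control wells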
KLF5 inhibitor = KLF5 expression inhibitors, primary screen, DLD-1 cells, luminescence; inhibition, % at 5 µM; AID 1700, 2009; DLD-1 KLF5 promoter-luciferase reporter; 290,000 compounds, 0.23% hits;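 active means inhibition above a per-plate limit of that plate's mean compound inhibition plus 3 SD, cut at about 60% in these data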;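 further: 0% = DMSO wells and 100% = LY294002 at 200 µM; higher means less KLF5 promoter-driven luciferase light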
aSyn UTR inh = MLPCN primary screen, SNCA 5' untranslated region; inhibition, % (tested at 7.5 µM); 300,000 compounds, 0.82% hits; alpha-synuclein 5'UTR reporter, inhibitor activity; in the data active means inhibition above about 60%;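 further: H4 neuroglioblastoma cells stably carrying SNCA 5'UTR luciferase fusion; 0% = DMSO wells and 100% = positive control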
BaF3 parental 2 = parental Ba/F3 cell viability inhibition, counter-screen for JAK2V617F inhibitor project, murine pro-B, CellTiter-Glo luminescence. shares compounds with Ba/F3 V617F tox. cells kept alive by added IL-3. inhibition, % at 5.6 µM. 580 compounds, 31% hits;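 active means cell growth inhibition above the hit limit set in the earlier mutant JAK2 cell screen, cut at about 27% in these data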;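 further: plate controls were DMSO-treated cells for no effect and JAK Inhibitor I control wells for full effect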
JAK2V617F conf = viability loss in Ba/F3 EpoR-JAK2V617F cells, confirmation, JAK2V617F inhibitor project, cell-based, luminescence, triplicate | inhibition, % at 5.6 µM | shares compounds with Ba/F3 V617F tox | CellTiter-Glo luminescence | 580 compounds, 66% hits;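 active means mean inhibition above the hit cutoff derived in the earlier primary screen, cut at about 25% in these data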;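 further: 0% = DMSO-treated cells and 100% = JAK inhibitor I control wells; higher means lower luminescence from reduced cell ATP and viability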
Active calls of the source: *; nt = no result given. Most compounds without a hit are left out; they make up all but 2.1% or so of the library.

SMILES	Ba/F3 V617F tox	APP transl inh	IEC-6 cytotox	BaF3 parental	KLF5 inhibitor	aSyn UTR inh	others
CCOc1ccc(N=Nc2cc(C(C)C)ccc2O)cc1	4.0	11.2	2.1	5.6	17.4	-29.9
CCOc1ccc(N2CC(C(=O)Nc3cccnc3)CC2=O)cc1 (stereo unspecified)	nt	nt	2.5	nt	-13.0	-3.7
COc1ccc(-n2c(SC(C)C(=O)Nc3ncc(Cl)cc3Cl)nc3ccccc32)cc1 (stereo unspecified)	68.5*	25.1	66.5*	62.0*	42.0	76.6*
CCOc1ccc(C/C(O)=C2\C(=O)CC(C)(C)CC2=NCC(=O)O)cc1OCC	-1.6	7.4	-3.5	1.5	-12.4	-42.9
COc1cc(/C=N/N=C(N)N)ccc1OCc1ccc(Cl)cc1	35.4*	-180.1	21.9*	25.1	-76.9	38.7	BaF3 parental 2=34.6*;JAK2V617F conf=44.9*
Cc1nc(N2CCN(C)CC2)c2sc(=S)n(-c3ccccc3)c2n1	4.7	-10.8	-1.1	5.0	-22.9	-31.2
COc1ccc(C(=O)Nc2nc3c(s2)CCCC3)cc1S(=O)(=O)N1CCCc2ccccc21	3.1	14.1	-7.7	8.2	-1.7	39.5
NC(=S)NN=C(Cc1ccccc1)Cc1ccccc1	44.7*	-6.6	-1.9	21.2	-12.0	-25.6	BaF3 parental 2=49.8*;JAK2V617F conf=60.3*
CNC(=O)c1sc2nc(-c3ccc(OC)cc3)cn2c1C	-3.1	-145.5	-7.4	-0.7	-196.1	-138.5
COc1ccc(-c2nc(C)ncc2-c2csc(C)n2)c(O)c1	-1.5	14.6	-3.6	4.8	-24.5	-1.4
CN(C)c1ccc(/C=C(\C#N)c2ccccc2)cc1	83.1*	nt	73.8*	76.1*	-17.0	nt
N#CC1(c2ccccc2)CCC(=O)N1Cc1ccccc1 (stereo unspecified)	-3.7	nt	-1.9	-3.0	-6.3	6.9
CC(C)(C)NC(=O)CN(CCc1ccccc1)C(=O)c1csnn1	-1.4	-10.8	-3.3	4.3	-9.8	-9.4
O=C(COC(=O)/C=C/c1ccc(C(F)(F)F)cc1)NCC1CCCCC1	nt	nt	nt	nt	nt	-9.4
CCOc1ccc(CNC2CCCc3ccccc32)cc1 (stereo unspecified)	-2.5	5.2	-3.7	-1.5	-5.6	-17.3
c1ccc(C2=Nn3c(nnc3-c3ccncc3)SC2)cc1	5.5	18.2	-4.6	1.0	-0.9	25.4
COc1ccc(NS(=O)(=O)c2cc(NC(=O)CC3CCCC3)ccc2N2CCOCC2)cc1	7.4	14.1	-4.3	32.2*	-15.4	22.9
Cc1ccc(NC(=O)c2cccs2)cc1	-1.4	-75.0	-1.1	4.4	-92.4	-145.2
CC1CCN(CCCNC(=O)c2cc3c(Cl)nc4ccccc4c3s2)CC1	34.3*	9.7	5.0	11.2	-11.5	-53.5	BaF3 parental 2=4.3;JAK2V617F conf=71.1*
Cc1nn(-c2cc(N3CCCCC3)ccc2N)c(=O)c2ccccc12	-7.3	-5.6	-7.4	-2.0	-30.7	-5.2
O=S(=O)(c1cnc(Cl)c(Br)c1)N1CCc2ccccc21	27.7*	nt	-4.7	-0.4	-16.1	29.6	BaF3 parental 2=-0.5;JAK2V617F conf=58.4*
CCCC(=O)Nc1ccc(Cl)c(NC(=O)c2cccnc2)c1	60.1*	-3.9	-0.3	1.5	-21.0	3.7	BaF3 parental 2=-3.0;JAK2V617F conf=-3.7
C=CCn1c(Sc2ncc([N+](=O)[O-])s2)n[nH]c1=O	77.2*	nt	11.1	24.5	-4.0	-11.3	BaF3 parental 2=-4.1;JAK2V617F conf=8.9
COc1ccc(OC)c2sc(N3CCc4ccccc4C3)nc12	1.1	-4.3	4.6	14.5	-29.9	14.9
CC(c1ccccc1)n1c(S(=O)(=O)O)nc2ccccc21 (stereo unspecified)	0.5	0.2	-0.1	58.4*	-15.6	2.2
SMILES	Ba/F3 V617F tox	APP transl inh	IEC-6 cytotox	BaF3 parental	KLF5 inhibitor	aSyn UTR inh	others
CCCCOc1ccccc1NC(=O)Cn1c(-c2nonc2N)nc2ccccc21	1.7	90.5*	1.0	8.9	18.7	124.2*
CCOc1cc(C(=O)Nc2ccc(N3CCN(S(C)(=O)=O)CC3)cc2)cc(OCC)c1OCC	100.3*	-3.9	-4.7	4.7	-11.4	6.6	BaF3 parental 2=-0.9;JAK2V617F conf=7.2
Cc1nc(NCc2ccco2)c2c(C)c(C)sc2n1	26.8*	3.5	18.5	3.7	2.8	-176.5	BaF3 parental 2=34.1*;JAK2V617F conf=84.5*
O=C(Cc1ccccc1)N/N=C/c1ccc([N+](=O)[O-])s1	4.0	1.8	6.8	7.4	-10.0	16.5
O=C(NCCCCc1ccccc1)C1CCCC1	nt	nt	1.6	nt	-25.3	-58.9
CCOc1ccc(CCNC(=O)COC(=O)/C=C/c2ccco2)cc1OCC	nt	nt	-10.8	nt	-35.0	14.4
CN(C)S(=O)(=O)c1cccc(NC(=O)c2sccc2-c2ccccc2)c1	nt	nt	1.3	nt	-41.1	-0.8
S=C(Nc1ccccc1)N1CCCN1c1ccccc1	24.1*	nt	0.2	30.5*	-35.8	-8.9
Cc1cccn2cc(-c3cc4ccccc4oc3=O)nc12	-2.3	-84.5	3.4	89.8*	-30.7	-44.8
CCN(CC)c1ccc2c(c1)OC(N)=C(C#N)C2c1cccnc1 (stereo unspecified)	83.5*	94.4*	8.8	13.2	19.4	75.3*	BaF3 parental 2=78.4*;JAK2V617F conf=97.7*
CCOc1ccc(-c2nc(CSCC(=O)NCc3ccco3)c(C)o2)cc1	-2.9	48.5*	1.0	2.4	18.1	45.9
O=C(O)c1ccccc1C(=O)N1CC=C(c2ccccc2)CC1	16.4	3.7	-2.2	38.3*	-34.5	-12.0
Cc1ccc(NC(=O)C(=Cc2ccc(C(=O)O)cc2)C(=O)Nc2ccc(C)cc2C)c(C)c1	35.6*	nt	-7.5	0.8	3.9	40.0	BaF3 parental 2=6.2;JAK2V617F conf=61.1*
C/C(=N/NC(=O)c1cc(C2CC2)[nH]n1)c1cccs1	1.7	-119.7	5.8	1.9	-45.6	84.3*
CN(C)CCCNc1cc(C(C)(C)C)nc2c(-c3ccccc3)cnn12	6.9	nt	20.3	4.0	-162.1	55.2
Cc1ccc(NCCc2ccc(C)nc2)cc1	-2.9	53.4*	-3.3	1.5	-14.8	-28.7
C#CCSc1nccc(-c2nn(-c3ccc(C)cc3)ccc2=O)n1	-0.5	nt	4.7	3.5	-39.8	12.3
COc1ccc(N2C(C(C)=O)=NN(c3ccccc3)C2c2cccs2)cc1 (stereo unspecified)	25.2*	4.9	1.5	48.0*	-63.8	nt
Cc1ccc(C(=O)c2cc([N+](=O)[O-])ccc2N2CCCCC2)c(C)c1	88.1*	96.2*	89.4*	86.5*	37.5	69.5*
O=C(CCC1CCCN(C(=O)C2(c3ccccc3)CC2)C1)N1CCN(c2ccccn2)CC1 (stereo unspecified)	-0.8	-0.7	0.1	4.0	-12.0	-7.8

Bioassay records: PubChem BioAssay, several laboratories
